Test results published in PubChem BioAssay AID504332 (National Center for Advancing Translational Sciences (NCATS), 2011).
Values joined by “and” are separate entries in the source; they are usually repeats but may differ in a detail not shown here. Equal values may be shown once. Screen size: about 350,000 compounds; about 31,000 (8.9%) were called active. Roughly 15% stayed inconclusive and do not appear here. Calls come from the whole dose curve; as a rule, active = well fitted inhibition curve with a large enough effect; inconclusive = small, poorly fitted or top-dose-only effect; inactive = no such curve, though single readings can be large or run the other way. Many of the other results were omitted from the sample, so actives are more common in it than they were. A structure can be active in one record and inactive in another.

target: Histone-lysine N-methyltransferase EHMT2 (Homo sapiens) (UniProt Q96KQ7); assay: qHTS Assay for Inhibitors of Histone Lysine Methyltransferase G9a; conditions: G9a H3K9 monomethylation, AlphaScreen, 2 h; series mostly up to 102 µM; activity, negative = inhibition: at the top concentration; note: nearly all actives have a fitted effect of over 75% in size
Sequence (Q96KQ7 913-1193 limits assumed): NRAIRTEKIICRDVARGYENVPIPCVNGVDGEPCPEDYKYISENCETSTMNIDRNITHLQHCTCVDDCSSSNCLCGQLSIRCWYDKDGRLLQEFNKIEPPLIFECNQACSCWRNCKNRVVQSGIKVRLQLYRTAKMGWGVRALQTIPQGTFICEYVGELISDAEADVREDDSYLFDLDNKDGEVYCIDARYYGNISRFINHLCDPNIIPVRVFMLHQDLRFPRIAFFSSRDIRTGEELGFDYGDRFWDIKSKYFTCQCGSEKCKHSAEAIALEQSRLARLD
In short: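 Step 1: enzyme (final 20 nM) with compound, 15 min RT. Step 2: substrate peptide 500 nM and SAM 20 uM, 2 h RT. Step 3: anti-H3K9me1 antibody and AlphaScreen beads, 10 min, then plate read.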
% is set by controls: 0 for no effect and ±100 for the full control effect; potency is the fitted concentration of half-maximal effect.

| Structure (SMILES) | activity, negative = inhibition | Potency |
| --- | --- | --- |
| O=C1NC(=O)N(c2ccc(F)cc2)C(=O)/C1=C/c1ccc2c(c1)CCCN2Cc1ccccc1 | – | 12.6 µM (active) |
| NCC(O)c1ccc(O)cc1 (stereo not drawn) | -5.15% [at 2.33 µM] (inactive) and 25.4% [at 12.7 µM] (inactive) | – |
| CC(=O)N1CN2CN(C(C)=O)CC(C(=O)c3ccc(Br)cc3)(C2)C1 | 9.55% [at 59 µM] (inactive) | – |
| CC(=O)OC1C2CCC3C1(CC(O)[C@@]1(O)[C@@H](CC(O)C1(C)C)[C@]3(C)O)C[C@@]2(C)O (stereo partly drawn) | -31.5% [at 2.33 µM] (inactive) | – |
| COC(=O)C1=C(c2ccc(Cl)c(C(F)(F)F)c2)C[C@@H]2CC[C@H]1N2C(=O)NC1CC1 | 7.94% [at 0.501 µM] (inactive) | – |
| CC[N+]1(CCOC(=O)C(O)(c2ccccc2)c2ccccc2)CCCCC1 | -33.9% [at 12.7 µM] (inactive) | – |
| CC1=CC(=Cc2sc3ccccc3[n+]2C)C=C(C)O1 | – | 50.1 µM (active) |
| O=C(NC(c1ccc(Cl)cc1)P(=O)(Oc1ccccc1)Oc1ccccc1)OCc1ccccc1 (stereo not drawn) | 7.99% [at 59 µM] (inactive) | – |
| COC(=O)C1=C(c2ccc(F)cc2OCc2ccccc2)C[C@@H]2CC[C@H]1N2C(=O)NCc1ccc(C(C)(C)C)cc1 | 21.1% [at 2.33 µM] (inactive) | – |
| CCN1c2nc3c(C)cccn3c(=O)c2CC2(C(=O)N(C)C(=O)N(C)C2=O)C1C (stereo not drawn) | 7.48% [at 12.7 µM] (inactive) | – |
| COc1ccc2c(c1O)-c1cccc3c1[C@@H](C2)N(C)CC3 | – | 7.94 µM (active) |
| COc1ccccc1CN1CCN(C(=O)Cc2ccccc2)CC1 | – | 17.8 µM (active) |
| N=c1ccccn1Cc1ccccc1 | -31.1% (inactive) | – |
| O=C(O)C1CSC(c2cccnc2)N1 (stereo not drawn) | – | 3.55 µM (active) |
| O=c1c2ccccc2nc(-c2ccc(Cl)cc2Cl)n1-c1ccncc1 | -5.79% [at 59 µM] (inactive) | – |
| COC(=O)C1=C(c2ccc(C(C)=O)cc2)C[C@@H]2CC[C@H]1N2C(=O)NCCNC(C)=O | 23.2% [at 2.33 µM] (inactive) | – |
| CCOC(=O)C1CN(C)CCC1=O (stereo not drawn) | 26.6% [at 2.33 µM] (inactive) | – |
| O=C(c1cc(S(=O)(=O)N2CCOCC2)ccc1F)N1CCC2(CC1)OCCO2 | -11% [at 12.7 µM] (inactive) | – |
| CC[C@]1(C)CC(=O)NC1=O | -2.16% [at 12.7 µM] (inactive) | – |
| COCc1cc(OC(=O)N(C)C)nc(-c2ccc(C)c(Cl)c2)n1 | 64.1% (inactive) | – |
| Cc1ccc(Cn2nnnc2CN2CCC(n3nnc4ccccc43)CC2)cc1 | – | 50.1 µM (active) |
| CCOC(=O)c1c(N)n(Cc2ccccc2)c2nc3ccccc3nc12 | -1.61% (inactive) | – |
| CCOC(=O)c1c(N)n(CCN2CCOCC2)c2nc3ccccc3nc12 | 0.945% (inactive) | – |
| CN1CCc2nc(SC(C(=O)O)c3ccccc3)c(C#N)c(-c3cccs3)c2C1 (stereo not drawn) | – | 31.6 µM (active) |

| Structure (SMILES) | activity, negative = inhibition | Potency |
| --- | --- | --- |
| COC(=O)C1=C(c2c(C)noc2C)C[C@@H]2CC[C@H]1N2C(=O)NCc1ccc2c(c1)OCO2 | -4.27% [at 0.501 µM] (inactive) | – |
| Fc1ccc(C2N3CCCN23)cc1 (stereo not drawn) | -3.98% (inactive) | – |
| O=C1N=c2ccccc2=C/C1=C\c1c(O)[nH]c(=S)[nH]c1=O | – | 25.1 µM (active) |
| CCOc1cccc(=NC2CCCCC2)c2c(C)[nH]c(C)c12 | 40.3% [at 12.7 µM] (inactive) | – |
| CC(C)(C)[C@]1(O)C[C@@H]2OC(=O)C[C@@]23C(=O)O[C@@H]2OC(=O)[C@H](O)[C@]213 | 9.37% (inactive) | – |
| CCOP(=O)(OCC)C(NC(=O)NC)C(N)=O (stereo not drawn) | 8.11% (inactive) | – |
| C/C(CCc1c[nH]c2ccccc12)=N\O | 13.7% [at 12.7 µM] (inactive) | – |
| CC(=NCC1CCCO1)c1c(O)n(-c2ccccc2)c(=O)[nH]c1=O (stereo not drawn) | 13.8% (inactive) | – |
| CC[N+](CC)(CC)CCCCCCCCCC[N+](CC)(CC)CC | 2.94% (inactive) | – |
| CC(C)Nc1nc(Cl)nc(NC(C)C)n1 | -2.82% [at 59 µM] (inactive) | – |
| CCCCC/C=C\C/C=C\C/C=C\C/C=C\CCCCCC(=O)NCCO | – | inactive and 12.6 µM (active) |
| Cc1ccc(-c2nn(CCC#N)cc2C(=O)O)cc1C | inactive | – |
| COC(=O)C1=C(c2ccc(Cl)c(C(F)(F)F)c2)C[C@@H]2CC[C@H]1N2C(=O)NC(C)C | 11.8% [at 2.33 µM] (inactive) | – |
| O=C(O)C1C2CCC(O2)C1C(=O)O (stereo not drawn) | 48.4% [at 12.7 µM] (inactive) | – |
| COc1cc(C(c2c(O)c3ccccc3oc2=O)c2c(C)n(C)n(-c3ccccc3)c2=O)ccc1O (stereo not drawn) | – | 44.7 µM (active) |
| c1ccc2sc(N3CCNCC3)nc2c1 | 9.8% (inactive) | – |
| O=c1c2ccccc2nc(-c2ccccc2)n1-c1ccccn1 | 0.769% [at 0.501 µM] (inactive) | – |
| COc1ccc(C(=O)C2CN(C)CC2C(=O)c2ccc(OC)cc2)cc1 (stereo not drawn) | -1.6% [at 59 µM] (inactive) | – |
| CCOC(=O)C1(Cc2ccc(Cl)cc2)CCN(C(C)CCn2cccn2)CC1 (stereo not drawn) | -32.7% (inactive) | – |
| COc1cccc(N2C(=O)NC(=O)/C(=C\c3ccc([N+](=O)[O-])s3)C2=O)c1 | – | 7.94 µM (active) |
| Nc1ccc(C(=O)N/N=C2/CN3CCC2CC3)cc1 | -18.4% (inactive) | – |
| O=C1NC(=O)N(CCc2ccc(F)cc2)C(=O)/C1=C/C=C/c1ccccc1 | – | 70.8 µM (active) |
| CCNC[C@H](O)c1cccc(O)c1 | 5.63% [at 21.5 µM] (inactive) | – |
| CCCCC/C=C\C/C=C\C/C=C\C=C\[C@H](CCCC(=O)O)OO | 22.9% [at 59 µM] (inactive) | – |

| Structure (SMILES) | activity, negative = inhibition | Potency |
| --- | --- | --- |
| O=C(COc1ccc2ccccc2c1)N1CCN(Cc2ccncc2)CC1 | – | 6.31 µM (active) |
| COc1cc2c(cc1OC)[C@@H]1C(=O)c3ccc(O)c(CC=C(C)C)c3OC1CO2 (stereo partly drawn) | -32.8% [at 2.33 µM] (inactive) | – |
| c1cncc(CNCCc2c[nH]c3ccccc23)c1 | 13.1% (inactive) | – |
| Cn1cc(C(=O)OCC(=O)N2CCCC2)c2ccccc21 | 17.1% [at 12.7 µM] (inactive) | – |
| c1csc(CN2CC3(CCNCC3)C2)n1 | -16.9% [at 12.7 µM] (inactive) | – |
| CCOC(=O)C1=C(C)OC(N)=C(C(=O)OC)C12C(=O)Nc1ccc(Br)cc12 (stereo not drawn) | 8.25% [at 2.33 µM] (inactive) | – |
| CN(C)C(=O)Oc1cc(=O)n2c3c(cccc13)CCC2 | -1.41% [at 59 µM] (inactive) | – |
| COC(=O)C1=C(c2ccc(F)cc2F)C[C@@H]2CC[C@H]1N2C(=O)NC1CC1 | 2.71% [at 0.501 µM] (inactive) | – |
| Cc1ccc2c(c1)C1CN(C)CCC1N2C(=O)Cn1nnc(-c2ccccc2F)n1 (stereo not drawn) | -16.7% (inactive) | – |
| CCOc1ccc(CN(CCCl)CCCl)cc1C(=O)OC | 16.9% [at 0.501 µM] (inactive) | – |
| COc1ccc(C(=O)CC2C(=O)N(C)C(=O)N(C)C2=O)cc1 | – | 2.24 µM (active) |
| COc1cccc(C(=O)N2C[C@H]3C[C@@H](C2)c2cccc(=O)n2C3)c1 | 1.87% [at 12.7 µM] (inactive) | – |
| Cc1ccnc(-n2c(C)cc(/C=C3\C(=O)NC(=S)N(C)C3=O)c2C)c1 | – | 6.31 µM (active) |
| CCN1C[C@@]2(COC)CC[C@H](OC)[C@]34[C@@H]1[C@]1(OCO[C@@]15C[C@@H](OC)C1C[C@H]3[C@H]5[C@@H]1OC)[C@H](O)[C@@H]24 | 26.9% [at 21.5 µM] (inactive) | – |
| O=C(CSC1c2ccccc2-c2ccccc21)N/N=C/c1ccccc1 | 3.19% (inactive) | – |
| CC(=O)c1c(O)c(C)c(O)c(Cc2c(O)c3c(c(C(=O)/C=C/c4ccccc4)c2O)OC(C)(C)C=C3)c1O | – | 14.1 µM (active) and 2.12 µM (active) |
| c1ccc2sc(C3CCCNC3)nc2c1 (stereo not drawn) | – | 44.7 µM (active) |
| CCCOC(=O)C1C2c3ccccc3C(c3ccccc32)C1C(=O)O (stereo not drawn) | -36.6% (inactive) | – |
| CC(C(=O)Nc1ccc(Cl)cc1Cl)N1CC=C(c2ccccc2)CC1 (stereo not drawn) | 81.9% [at 59 µM] (inactive) | – |
| COC(=O)C1=C(c2ccc3ccccc3c2)C[C@@H]2CC[C@H]1N2C(=O)NCCO | 26.7% [at 2.33 µM] (inactive) | – |
| c1cc2c(cc1CCNC1CCCCCC1)OCO2 | – | 8.91 µM (active) |
| COC(=O)C1=C(c2cccc(OCc3ccccc3)c2)C[C@@H]2CC[C@H]1N2C(=O)NNCc1ccccc1 | 2.91% [at 2.33 µM] (inactive) | – |
| COc1ccc(C2NCc3ccc4c(c3-n3cccc32)OCO4)cc1OC (stereo not drawn) | 0.908% [at 12.7 µM] (inactive) | – |
| COC(=O)C1=C(c2cccc(OCc3ccccc3)c2)C[C@@H]2CC[C@H]1N2C(=O)NCc1ccc(Br)cc1 | -5.98% [at 0.501 µM] (inactive) | – |

| Structure (SMILES) | activity, negative = inhibition | Potency |
| --- | --- | --- |
| COC(=O)C(O)(c1ccc(NC(=O)c2ccco2)c(OC)c1)C(F)(F)F (stereo not drawn) | -1.81% (inactive) | – |
| O=C1C2(Cl)C3(Cl)C4(Cl)C(Cl)(Cl)C5(Cl)C3(Cl)C1(Cl)C5(Cl)C24Cl (stereo not drawn) | -1.92% [at 0.501 µM] (inactive) | – |
| Cc1ccc(C(C)C)c(OCC(=O)N2CCN(CC(=O)N3CCOCC3)CC2)c1 | 28.3% [at 12.7 µM] (inactive) | – |
| CNC(=S)N/N=C1\C2CN3CCN(C2)CC1(c1ccccc1)C3 | 29.9% [at 59 µM] (inactive) | – |
| CCC(=NCCCO)c1c(O)n(-c2ccc(OC)cc2)c(=O)[nH]c1=O | 2.36% (inactive) | – |
| CC(=NCc1ccc2c(c1)OCO2)c1c(O)[nH]c(=O)[nH]c1=O | -21.4% [at 12.7 µM] (inactive) | – |
| CCCn1c(C(=O)c2ccccc2OC)nc2ccccc21 | 1.61% (inactive) | – |
| O=C(CN1CCCC1=O)NCCc1ccccc1 | 27.1% [at 12.7 µM] (inactive) | – |
| C[C@]12CC[C@@H]3c4ccc(O)cc4C[C@@H](CCCCCCCCCS(=O)CCCC(F)(F)C(F)(F)F)C3[C@@H]1CC[C@@H]2O (stereo partly drawn) | 11.8% [at 59 µM] (inactive) | – |
| CN(C)P(=S)(Nc1ccccc1)C(Cl)(Cl)Cl (stereo not drawn) | 6.12% (inactive) | – |
| O=C(c1cc2nc(-c3ccccc3)cc(-c3ccccc3)n2n1)N1CCC2(CC1)OCCO2 | 17.4% [at 12.7 µM] (inactive) | – |
| CCCCCCCCc1[se]c2ccccc2c1Br | 23.6% (inactive) | – |
| C=CCN(CC=C)C(=O)Nc1ccc(OCC)cc1 | 17.5% (inactive) | – |
| CNC(=O)Nc1ccc(C(O)(C(=O)OC)C(F)(F)F)cc1 (stereo not drawn) | 5.46% (inactive) | – |
| CC(C)c1ccc(-n2c(O)c(/C=N/N3CCOCC3)c(=O)[nH]c2=S)cc1 | – | 50.1 µM (active) |
| CCOP(=O)(OCC)C(NC(=O)c1ccc(OC)cc1)C(Cl)(Cl)Cl (stereo not drawn) | 13.5% (inactive) | – |
| CC1=C2C(=O)C3C(CC=C4CC(OC5OC(O)C(O)C(O)C5CO)CCC43C)C2CCC12OC1CC(C)CNC1C2C (stereo not drawn) | -0.0918% (inactive) | – |
| Cn1c(C(=O)N2CCC(C(=O)N3CCC4(CC3)OCCO4)CC2)cc2sccc21 | -21% (inactive) | – |
| COc1ccc(-c2nc(CS(=O)CC(=O)N3CCC4(CC3)OCCO4)c(C)o2)cc1 (stereo not drawn) | -4.28% [at 12.7 µM] (inactive) | – |
| Cc1ccc(-n2c(O)c(C=NCC3CCCO3)c(=O)[nH]c2=O)c(C)c1 (stereo not drawn) | 48.7% [at 12.7 µM] (inactive) | – |
| O=c1c2ccccc2nc(/C=C/c2ccc(F)cc2)n1-c1ccccc1O | 7.81% (inactive) | – |
